The results in this text go back to PubChem BioAssay (NCATS).

The nature of assay [1]: Drug repurposing screens with cells derived from glioblastoma tumor samples (AID 1345199). For activity, negative = cell killing: % is set by controls: 0 for no effect and ±100 for the full control effect. Note: nearly all actives have a fitted effect of over 40% in size. Note: potency is the fitted concentration of half-maximal effect. As to conditions: GBM patient neurospheres viability, ATP luminescence, 48 h. In a few lines:
(§1)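 Primary testing used CD133+ neurospheres from four GBM patients, seven concentrations, 48 h exposure and ATP-based viability; confirmation added three slower-growing patient lines.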

The test system of another assay is astro (control astrocytes). Described as above. As to conditions: viability, ATP luminescence, 48 h; series mostly up to 45.9 µM. An outline of the steps:
as §1

The next assay relates to C33A. Put plainly: Primary qHTS to identify gynecologic anti-cancer compounds using libraries of approved drugs and bioactive compounds (AID 1345084). Note: nearly all actives have a fitted effect of over 55% in size. Note: potency is the fitted concentration of half-maximal effect. The settings on record: Gynecologic cancer cell panel viability, ATPlite luminescence, 48 h; series mostly up to 57.5 µM. In a few lines:
(§2)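 In this quantitative HTS, cell killing is estimated from loss of ATP-dependent luciferase light. Cells see five compound concentrations over a 48 h exposure.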

The subject of a further assay is CASKI. The description is as above. The settings on record: Gynecologic cancer cell panel viability, ATPlite luminescence, 48 h; series mostly up to 57.5 µM. An outline of the steps: as §2
In general terms: ATP-based viability assays read luminescence as a measure of living cells.

Another assay concerns Es-2. The assay is described as above. The settings on record: Gynecologic cancer cell panel viability, ATPlite luminescence, 48 h; series mostly up to 57.5 µM. An outline of the steps: as §2
The test system of a further assay is HeLa. The assay is described as above. As to conditions: Gynecologic cancer cell panel viability, ATPlite luminescence, 48 h; series mostly up to 57.5 µM. In a few lines: as §2
The subject of the next assay is Hek293T. The description is as above. As to conditions: Gynecologic cancer cell panel viability, ATPlite luminescence, 48 h, control line for the selectivity index; series mostly up to 57.5 µM. In a few lines: as §2
For another assay, the system named is PA-1. Described as above. As to conditions: Gynecologic cancer cell panel viability, ATPlite luminescence, 48 h; series mostly up to 57.5 µM. In a few lines: as §2
Another assay concerns SKOV3. The assay is described as above. The settings on record: Gynecologic cancer cell panel viability, ATPlite luminescence, 48 h; series mostly up to 57.5 µM. An outline of the steps: as §2
The next assay concerns Tov-21-G. Described as above. The settings on record: Gynecologic cancer cell panel viability, ATPlite luminescence, 48 h; series mostly up to 57.5 µM. An outline of the steps:
as §2

The test system of a further assay is Tov112D. The assay is described as above. The settings on record: Gynecologic cancer cell panel viability, ATPlite luminescence, 48 h; series mostly up to 57.5 µM. An outline of the steps: as §2
A further assay deals with CAOV3. The assay is described as above. The settings on record: Gynecologic cancer cell panel viability, ATPlite luminescence, 48 h; series mostly up to 57.5 µM. In a few lines: as §2
In a further assay the test system is JEG-3. The description is as above. The settings on record: Gynecologic cancer cell panel viability, ATPlite luminescence, 48 h; series mostly up to 57.5 µM. An outline of the steps: as §2
Assay [2] in a line: qHTS assay to identify inhibitors of the type 1 interferon - major histocompatibility complex class I in skeletal muscle: Counter screen cell viability and HiBit confirmation (AID 1347412). Note: potency is the fitted concentration of half-maximal effect; nearly all actives have a fitted effect of over 60% in size. The settings on record: iHSKM muscle cells + IFN-b, HiBiT or CellTiter-Glo, 24 h; HiBiT. An outline of the steps: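 After 24 h with human IFN-beta (4 ng/ml) and compound titrations (top 46 uM final, 1:3, 12 points), HLA-B HiBit myoblasts were lysed for either Nano-Glo HiBiT luminescence or CellTiter Glo viability on paired plates.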

Assay [3] in a line: qHTS assay for small molecule activators of the human pregnane X receptor (PXR) signaling pathway (AID 720659; call rule not given here; note: 0% is about no effect). The settings on record: DPX-2 HepG2 CYP3A4-luciferase, 24 h; series mostly up to 92.3 µM.
In another assay the test system is OV90. Put plainly: Primary qHTS to identify gynecologic anti-cancer compounds using libraries of approved drugs and bioactive compounds (AID 1345084). Note: nearly all actives have a fitted effect of over 55% in size. Note: potency is the fitted concentration of half-maximal effect. The settings on record: Gynecologic cancer cell panel viability, ATPlite luminescence, 48 h; series mostly up to 57.5 µM. An outline of the steps:
as §2
For orientation: In qHTS, concentration-response curves come from the screen itself.

The mark [4] stands for this setting: at 45.9 µM (top of the series), tumour line D.
Setting [5] is: at 45.9 µM (top of the series), tumour line B.
[6] abbreviates: at 21.2 µM (top of the series), tumour line B.
[7] abbreviates: at 21.2 µM (top of the series), tumour line D.

Values joined by “and” are separate entries in the source; they are usually repeats but may differ in a detail not shown here. Equal values may be shown once. A number with no mark means an inactive call. Results filed as inconclusive are left out. More than one record can exist for a structure, and the calls need not agree. Active and inactive are the calls of the source. Unless noted, calls come from the whole dose curve; as a rule, active = well fitted curve in the direction sought with a large enough effect; inconclusive = small, poorly fitted or top-dose-only effect, or another doubt; inactive = no such curve, though single readings can be large; an effect the other way counts as inactive or inconclusive.

As to `CCC1(c2cnc[nH]2)Cc2ccccc2C1`, the activity, negative = cell killing in assay [1] (setting [4]) was -24.8%. Further, in the assay with astro, the Potency entry was “inactive”.

For the compound `CN1CCc2cc(Cl)c(O)cc2[C@H]2c3ccccc3CC[C@@H]21`, the Potency result in the assay on C33A, in the assay with CASKI, with Es-2, with HeLa, in the assay with Hek293T and in the assay with PA-1 was “inactive” in each case. The Potency result with SKOV3, in the assay on Tov-21-G, in the assay with Tov112D and with astro was “inactive” throughout. Further, in assay [1] (setting [5]), the activity, negative = cell killing is -22.7%. For the same compound, the Potency in assay [1] (tumour line A) was 11.2 µM (active).

For `CC(C)[N+](C)(CCC(C(N)=O)(c1ccccc1)c1ccccc1)C(C)C`, the Potency entry in the assay with CAOV3, with CASKI, in the assay on Es-2, with HeLa, in the assay with Hek293T and with JEG-3 was “inactive” throughout. The Potency result with PA-1, with SKOV3, with Tov-21-G and in the assay with Tov112D was “inactive” in each case. In addition, the figures for the activity, negative = cell killing in assay [1] (setting [6]) and in [1] (setting [7]) were -18% and -25.8%, respectively.

As for `Clc1ccc(C(OCCN2CCCCC2)c2ccccc2)cc1` (stereo unspecified), the Potency entry in the assay with C33A, with CASKI, in the assay on Es-2, in the assay with HeLa, in the assay with Hek293T and in the assay on JEG-3 was “inactive” throughout. Moreover, the Potency entry in the assay on Tov-21-G, with Tov112D and in the assay on astro was “inactive” in each case. Besides, the Potency is 3.55 µM (active) in assay [1] (tumour line A), 10 µM (active) in assay [1] (tumour line B) and 7.08 µM (active) in assay [1] (tumour line D).

Consider `C=CC[C@]1(O)CC[C@H]2[C@@H]3CCC4=CC(=O)CCC4=C3C=C[C@@]21C`, for which the Potency result in the assay with CAOV3, in the assay with CASKI, in the assay with Es-2, in the assay on HeLa, with Hek293T and in the assay with JEG-3 was “inactive” throughout. Further, the Potency result in the assay with PA-1, in the assay on Tov-21-G and with Tov112D was “inactive” throughout. For the same compound, the activity, negative = cell killing in assay [1] (setting [5]) is -12.5%. The Potency in assay [1] (tumour line A) was 17.8 µM (active).

Regarding `CCN(CC)Cc1nccn1-c1ccc([N+](=O)[O-])cc1C(=O)c1ccccc1Cl`, the Potency entry with C33A, in the assay with CASKI, with Es-2, in the assay on HeLa, with Hek293T and with JEG-3 was “inactive” in each case. Besides, the Potency entry with SKOV3, in the assay with Tov-21-G, with Tov112D and with astro was “inactive” in each case. Moreover, the activity, negative = cell killing in [1] (setting [5]) was -21%; in [1] (setting [4]) it was -13.7%. The Potency in assay [1] (tumour line A) was 31.6 µM (active).

On to `C[C@H](N)[C@H](O)c1ccc(O)c(O)c1`, for which the Potency result with C33A, with CASKI and with JEG-3 was “inactive” each time. Moreover, the Potency in the assay with SKOV3 was 25.1 µM (active). The activity, negative = cell killing in [1] (setting [5]) was -8.55%; in assay [1] (setting [4]) it was -15.2%.

Take `CCC(OC(C)=O)C(CC(C)NC)(c1ccccc1)c1ccccc1` (stereo unspecified): in the assay with HeLa, the Potency is 31.6 µM (active). Further, the Potency result in the assay on Tov-21-G was “inactive”.

Consider `CC(=O)OC1(c2ccccc2)CCN(CCc2ccccc2)CC1`, for which the Potency entry in the assay on C33A, with Es-2, in the assay with HeLa, in the assay with Hek293T, in the assay on JEG-3 and with PA-1 was “inactive” throughout. Besides, the Potency entry in the assay with Tov-21-G, with Tov112D and in the assay on astro was “inactive” throughout.

As to `C[C@@H]1O[C@@H](O[C@@H]2C=C3CC[C@@H]4[C@H](CC[C@]5(C)[C@@H](c6ccc(=O)oc6)CC[C@]45O)[C@@]3(C)CC2)[C@H](O)[C@H](O)[C@H]1O`, the Potency result in the assay with JEG-3 is “inactive”. Moreover, the Potency in the assay with astro is 0.0282 µM (active); in assay [2] it was 12.5 nM (active).

In the case of `CCC(=O)O[C@H]1CC[C@H]2[C@@H]3CCC4=CC(=O)CC[C@]4(C)[C@H]3CC[C@]12C`, the Potency entry in the assay with C33A, with CASKI, with Es-2, with Hek293T, in the assay on JEG-3 and in the assay on SKOV3 was “inactive” each time. Moreover, the Potency entry in the assay on Tov-21-G and with Tov112D was “inactive” in each case. Further, the Potency in the assay on HeLa was 3.55 µM (active); in the assay with PA-1, 15.8 µM (active); in assay [1] (tumour line A), 14.1 µM (active). The activity, negative = cell killing in assay [1] (setting [6]) was -4.44%; in assay [1] (setting [7]), -24.6%. For the same compound, in assay [3], the outcome was inactive.

In the case of `Cc1ncc2n1-c1ccc(Cl)cc1C(c1ccccc1F)=NC2`, the Potency entry with C33A, in the assay with CASKI, in the assay with Es-2, with HeLa, in the assay with Hek293T and in the assay on JEG-3 was “inactive” throughout. The Potency result in the assay on PA-1, in the assay with SKOV3, in the assay on Tov-21-G and in the assay on Tov112D was “inactive” in each case. Also, the activity, negative = cell killing in [1] (setting [5]) is -17.8%; in [1] (setting [4]) it was -1.25%.

Take `CCCN(CCC)CCc1c[nH]c2ccccc12`: the Potency result in the assay on C33A, with CASKI, in the assay on Es-2, in the assay on HeLa, with Hek293T and in the assay with JEG-3 was “inactive” throughout. Further, the Potency result in the assay on Tov-21-G, in the assay on Tov112D and in the assay on astro was “inactive” each time. Also, the activity, negative = cell killing in [1] (at 91.6 µM (top of the series), tumour line B) is -11.3%; in assay [1] (at 91.6 µM (top of the series), tumour line D), -14%. In addition, the Potency in assay [1] (tumour line A) was 25.1 µM (active).

As to `COc1cc(C[C@@H](C)N)c(OC)cc1C`, the Potency entry in the assay on CAOV3, in the assay on CASKI, in the assay with Es-2, in the assay on HeLa, in the assay with Hek293T and in the assay with JEG-3 was “inactive” throughout. Also, the Potency result in the assay on PA-1, in the assay on SKOV3, in the assay on Tov-21-G, with Tov112D and with astro was “inactive” in each case. In addition, the activity, negative = cell killing in assay [1] (at 108 µM (top of the series), tumour line B) was -21.2%; in [1] (at 108 µM (top of the series), tumour line D) it was -18.9%. The Potency in assay [1] (tumour line A) was 31.6 µM (active).

Consider `C[C@@H]1C[C@@H]([C@H](O)CC2CC(=O)NC(=O)C2)C(=O)[C@@H](C)C1`, for which the Potency with Es-2 was 0.794 µM (active); with Hek293T it was 0.501 µM (active); in the assay on OV90 it was 0.631 µM (active); in the assay with PA-1, 0.708 µM (active); with SKOV3, 2.82 µM (active); in the assay on Tov-21-G, 0.501 µM (active). For the same compound, the Potency was 0.562 µM (active) in the assay on Tov112D; 701 nM (active) and 222 nM (active) in [2]. Further, the Potency result in the assay with JEG-3 was “inactive”.

As to `Clc1ccc(CSC(Cn2ccnc2)c2ccc(Cl)cc2Cl)cc1` (stereo unspecified), the Potency result in the assay with CASKI, with Es-2, with HeLa, in the assay on JEG-3, in the assay on PA-1 and in the assay with Tov-21-G was “inactive” each time. The Potency result in the assay on Tov112D was “inactive”. In addition, the Potency in assay [1] (tumour line A) was 2.24 µM (active).
